Outcome and Potency data for eleven molecules are collected here from PubChem BioAssay (NCATS).

Where “and” joins values, the source holds several entries; their conditions need not be identical. Equal entries are not always repeated. Results filed as inconclusive are left out. Calls of active or inactive are those of the source. Unless noted, calls come from the whole dose curve; as a rule, active = well fitted curve in the direction sought with a large enough effect; inconclusive = small, poorly fitted or top-dose-only effect, or another doubt; inactive = no such curve, though single readings can be large; an effect the other way counts as inactive or inconclusive.

The nature of assay [1]: NCATS anti-infectives library activity on HEK293 viability as a counter-qHTS vs the C. elegans viability qHTS (AID 1745854). An outline of the steps: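 Compounds were acoustically plated (several concentrations, 1:5, final up to 41.7 uM), then 1500 HEK293 cells added per well and incubated 24 hr at 37C, 5% CO2. CellTiter-Glo was added and luminescence read after 10 min.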
A general note: In qHTS, concentration-response curves come from the screen itself.

The nature of assay [2]: NCATS anti-infectives library activity on the primary C. elegans qHTS viability assay (AID 1745855; calls by dose curve). The settings on record: C. elegans worm area imaging, day 7; at 41.8 µM (top of the series) unless noted. An outline of the steps:
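Viability read-out is GFP fluorescence of PE254-GFP-FLuc C. elegans, measured by laser cytometry (488 nm) at day 0, 3 and 7. Ten L1 worms per well were incubated 7 days at 21 °C with compounds and bacterial capsules in S medium.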

Assay [3] in a line: Primary qHTS for small molecule stabilizers of the endoplasmic reticulum resident proteome: Secreted ER Calcium Modulated Protein (SERCaMP) assay (AID 1508630). An outline of the steps: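 GLuc-SERCaMP-expressing SH-SY5Y cells, pretreated 16 h with compound, are challenged with thapsigargin to empty ER calcium stores; after 4 h, coelenterazine is added directly to the medium and luminescence is imaged.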

The nature of assay [4]: A High-Content qHTS Against Drug Library for the Identification of Small Molecules that Inhibit DYT1 Early Onset Primary Dystonia-Associated Cell Pathology (AID 1645839; calls by dose curve; note: potency is the fitted concentration of half-maximal effect). In short, it runs like this:
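In this high-content image screen, delE TorsinA mislocalization in inducible Flp-In 293 cells is scored as %pathology, with cell count serving as the counterscreen. Compound exposure lasts 48 h under tetracycline induction in reduced-serum medium.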

For assay [5], the target named is Cytochrome P450 2D6 (Homo sapiens) (UniProt P10635). Kind of assay: Cytochrome P450 family 2 subfamily D member 6 (CYP2D6) small molecule antagonists: luciferase biochemical (cell-free) qHTS assay (AID 1645840; active = well fitted curve in the direction sought with a large enough effect in the repeat runs; an effect the other way counts as inactive or inconclusive; note: nearly all actives have a fitted effect of over 55% in size; note: potency is the fitted concentration of half-maximal effect). An outline of the steps: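 P450-Glo luminescent screen: recombinant CYP2D6 enzyme–proluciferin substrate mix preincubated with compound 10 min at room temperature, then NADPH regeneration added for 1 h at room temperature. Detection reagent added for 20 min; luciferin light read as relative luminescence units.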
Chain of Cytochrome P450 2D6 (Homo sapiens) (P10635 whole entry, looked up): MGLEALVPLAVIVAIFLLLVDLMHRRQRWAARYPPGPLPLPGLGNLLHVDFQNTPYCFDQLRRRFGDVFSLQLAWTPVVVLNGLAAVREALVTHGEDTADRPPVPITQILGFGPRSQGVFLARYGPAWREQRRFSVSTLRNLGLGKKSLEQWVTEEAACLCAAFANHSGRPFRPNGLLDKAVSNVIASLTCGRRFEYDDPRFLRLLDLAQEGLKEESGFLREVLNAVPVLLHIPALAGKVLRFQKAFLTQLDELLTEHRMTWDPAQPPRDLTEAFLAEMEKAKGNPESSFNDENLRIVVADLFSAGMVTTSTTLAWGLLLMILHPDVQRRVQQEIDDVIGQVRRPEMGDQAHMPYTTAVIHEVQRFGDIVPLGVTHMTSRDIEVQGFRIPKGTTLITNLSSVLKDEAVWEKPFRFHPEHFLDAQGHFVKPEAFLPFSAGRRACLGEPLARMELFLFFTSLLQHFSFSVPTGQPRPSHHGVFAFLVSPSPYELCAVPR

In assay [6] the target is Cytochrome P450 2C9 (Homo sapiens) (UniProt P11712). As to the kind of experiment: Cytochrome P450 family 2 subfamily C member 9 (CYP2C9) small molecule antagonists: luciferase biochemical (cell-free) qHTS assay (AID 1645842; active = well fitted curve in the direction sought with a large enough effect in the repeat runs; an effect the other way counts as inactive or inconclusive; note: nearly all actives have a fitted effect of over 55% in size; note: potency is the fitted concentration of half-maximal effect). In short, it runs like this:
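Luminescence, after 20 min with luciferin detection reagent, reflected CYP2C9 turnover during a 1 h NADPH-driven reaction at 37C. Enzyme-substrate mix contained 0.4% bovine serum albumin and was preincubated with compound 10 min at room temperature.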

Assay [7] can be described thus: Primary qHTS for inhibitors of nuclear receptor binding SET domain protein 2 (NSD2) in an isogenic RCH-ACV NSD2 p.E1099K mutant (9B) (AID 1645876). Note: nearly all actives have a fitted effect of over 70% in size. Note: potency is the fitted concentration of half-maximal effect.
The nature of assay [8]: Primary qHTS for inhibitors of nuclear receptor binding SET domain protein 2 (NSD2) in an RCH-ACV wild type WT cells (2C) (AID 1645877). Note: nearly all actives have a fitted effect of over 70% in size. Note: potency is the fitted concentration of half-maximal effect.

Chain of Cytochrome P450 2C9 (Homo sapiens) (P11712 whole entry, looked up): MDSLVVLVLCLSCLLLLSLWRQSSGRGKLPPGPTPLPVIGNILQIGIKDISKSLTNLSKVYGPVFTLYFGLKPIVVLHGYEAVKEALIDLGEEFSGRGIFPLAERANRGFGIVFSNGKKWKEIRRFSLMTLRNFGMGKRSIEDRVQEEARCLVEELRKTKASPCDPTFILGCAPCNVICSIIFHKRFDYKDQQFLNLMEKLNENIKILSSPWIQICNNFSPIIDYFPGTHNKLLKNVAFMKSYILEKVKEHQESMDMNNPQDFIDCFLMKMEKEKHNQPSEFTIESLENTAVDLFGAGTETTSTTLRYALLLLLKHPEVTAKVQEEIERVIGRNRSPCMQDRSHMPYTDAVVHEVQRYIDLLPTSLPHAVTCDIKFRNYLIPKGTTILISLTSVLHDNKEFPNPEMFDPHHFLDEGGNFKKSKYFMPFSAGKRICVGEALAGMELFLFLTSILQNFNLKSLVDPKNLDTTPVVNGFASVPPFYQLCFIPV

`O=C1C(=O)c2ccccc2C(O)=C1C1CCC(c2ccc(Cl)cc2)CC1` (stereo unspecified): the call in assay [1] and in assay [2] was inactive.
As for `CCCCCCCCCCCCCCCCO`, the Potency result in assay [3], in assay [4], in assay [5], in assay [6] and in assay [7] was “inactive” throughout.
Consider `OC(C#CCN1CCCC1)(c1ccccc1)c1ccccc1`, for which the Potency entry in assay [3], in assay [4], in assay [7] and in assay [8] was “inactive” each time. Also, the Potency in assay [5] is 12.3 µM (active); in assay [6], 8.71 µM (active).
As to `CCOc1ccc(NC(C)=O)cc1`, the Potency result in assay [3], in assay [4], in assay [5], in assay [6], in assay [7] and in assay [8] was “inactive” throughout.
For `CCOC(=O)[C@H](CCc1ccccc1)N[C@@H](C)C(=O)N1[C@H](C(=O)O)C[C@@H]2CCC[C@@H]21`, the Potency result in assay [3], in assay [4], in assay [5], in assay [6] and in assay [7] was “inactive” each time.
Take `CN(C)CCC[C@@]1(c2ccc(F)cc2)OCc2cc(C#N)ccc21`: the Potency entry in assay [3], in assay [4], in assay [6] and in assay [7] was “inactive” in each case. Moreover, the Potency in assay [5] is 13.8 µM (active) and 12 µM (active).
On to `NC(N)=NN=C(/C=C/c1ccc([N+](=O)[O-])o1)/C=C/c1ccc([N+](=O)[O-])o1`, for which, in assay [3], the Potency entry was “inactive”. For the same molecule, the Potency in assay [4] is 1 µM (active); in assay [5], 2.75 µM (active); in assay [6] it was 15.5 µM (active); in assay [7], 0.668 µM (active); in assay [8], 0.531 µM (active).
In the case of `Cc1c[nH]c2ccccc12`, the Potency entry in assay [3], in assay [4], in assay [5], in assay [6], in assay [7] and in assay [8] was “inactive” throughout.
`CN(C)C(=O)Nc1ccc(Cl)c(Cl)c1`: the Potency result in assay [3], in assay [4], in assay [5], in assay [6] and in assay [7] was “inactive” throughout.
Take `CC(=O)Nc1ccc(S(=O)(=O)Nc2ccc([N+](=O)[O-])cc2)cc1`: the Potency result in assay [3], in assay [4], in assay [5] and in assay [7] was “inactive” in each case. Further, in assay [6], the Potency was 13.8 µM (active).
For `Cc1cc2c(OCC(CNC(C)(C)C)OC(=O)c3ccccc3)cccc2[nH]1` (stereo unspecified), the Potency entry in assay [3], in assay [4] and in assay [7] was “inactive” throughout. The Potency in assay [5] is 0.246 µM (active); in assay [6], 3.47 µM (active).
